Measured values as given in PubChem BioAssay (NCI).
The panel holds about 83,000 compounds, 20% with a hit somewhere; the sample as a whole holds those more often.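 In brief: 96-well plates, 48 h treatment, single concentration, percent growth endpoint.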 Values without a mark were called inactive. Active and inactive are the calls of the source. How the source made its calls: active means growth percent below 10; inactive means the rest.

Tests used:
Assay in all cases: NCI-60 one-dose screen, 48 h (100 = growth as untreated, 0 = no growth, -100 = all killed)
Conditions in all cases: 10 µM unless noted
[1] = test system: NCI-H23 lung
[2] = test system: NCI-H226 lung
[3] = test system: NCI-H322M lung
[4] = test system: HOP-62 NSCLC
[5] = test system: NCI-H460 lung
[6] = test system: HOP-92 NSCLC
[7] = test system: NCI-H522 lung
[8] = test system: A549/ATCC NSCLC
[9] = test system: 786-0 renal
[10] = test system: COLO 205 colon
[11] = test system: DU-145 prostate
[12] = test system: K-562 leukemia
[13] = test system: MALME-3M melanoma
[14] = test system: MDA-MB-231 breast
[15] = test system: SF-268 CNS
[16] = test system: SF-295 CNS
[17] = test system: SF-539 CNS
[18] = test system: M14 melanoma
[19] = test system: RXF 393 renal

SMILES	growth [1]	growth [2]	growth [3]	growth [4]	growth [5]	growth [6]	growth [7]	growth [8]	growth [9]	growth [10]	growth [11]	growth [12]	growth [13]	growth [14]	growth [15]	growth [16]	growth [17]	growth [18]	growth [19]
CCCCCCCC(=O)SCC/C=C/[C@@H]1CC(=O)NCc2cc(ccn2)C2=N[C@@](C)(CS2)C(=O)N[C@@H](C(C)C)C(=O)O1	2.97% (active)	-8.32% (active)	-16.8% (active)	-19% (active)	5.33% (active)	-6.63% (active)	-13% (active)	-6.82% (active)	12%	-56% (active)	11.8%	10.3%	11.4%	3.63% (active)	11.8%	-62.2% (active)	17%	4.89% (active)	–
ClCc1ccc(-c2ccc(Cn3cnc4c(Cl)nc(Cl)nc43)cc2)cc1	29.8%	68.3%	48.4%	-15.9% (active)	7.18% (active)	-77.9% (active)	-20.6% (active)	-41.5% (active)	13.2%	35.3%	-93.4% (active)	9.48% (active)	-20% (active)	-37.7% (active)	-13.5% (active)	-74.2% (active)	-86.9% (active)	48.3%	–
CCOC(=O)C1=C(C)N=C2Sc3cccc(OC)c3N2[C@H]1c1ccccn1	86.9%	84.9%	96.4%	80.6%	105%	93.3%	81.2%	94%	113%	103%	105%	101%	91.2%	90.6%	94.2%	101%	103%	103%	–
COC(=O)[C@]12CC[C@@H](C)[C@H](C)[C@@H]1C1=CC[C@@H]3[C@@]4(C)C(C=O)=C[C@@](C)(COS(C)(=O)=O)C4=CC[C@@]3(C)[C@]1(C)CC2	-45.8% (active)	-57% (active)	12.2%	-14.5% (active)	-73.6% (active)	-87.7% (active)	-75.2% (active)	-14.6% (active)	-66% (active)	-39.9% (active)	-92.2% (active)	-6.44% (active)	-77.7% (active)	-55.4% (active)	-57.1% (active)	-60.2% (active)	-69.8% (active)	-55.8% (active)	–
ClCc1ccc(-c2ccc(Cn3cnc4nc(Cl)nc(Cl)c43)cc2)cc1	23.6%	29.1%	56.8%	8.06% (active)	14.3%	25.8%	-25.2% (active)	-6.5% (active)	-14% (active)	-14.1% (active)	-50% (active)	-14.4% (active)	-32.8% (active)	-21.4% (active)	1.27% (active)	-62.5% (active)	-45% (active)	13.1%	–
Cc1cc2c(-c3nc4ccccn4c3NC3CCCCC3)c(O)c(O)cc2c(O)c1-c1c(C)cc2c(-c3nc4ccccn4c3NC3CCCCC3)c(O)c(O)cc2c1O	30.7%	53.6%	54.9%	26%	19.2%	-3.03% (active)	15.1%	22.8%	72.4%	14.8%	32.3%	10.2%	42.5%	26.5%	38.2%	16.6%	16.9%	16.5%	39%
Cc1ccc(-c2cc3c(SCC(=O)Nc4cc(C(F)(F)F)ccc4Cl)nccn3n2)cc1	74.2%	54%	31%	43.3%	14.2%	28.6%	42.7%	36%	54.7%	27%	25.6%	-10.4% (active)	-69.5% (active)	13.4%	56.5%	38.1%	53.9%	50.6%	13.5%
Clc1ccc2c(NCCNc3nc(N4CCCC4)nc4ccccc34)ccnc2c1	11.4%	-31.2% (active)	-7.37% (active)	-47.2% (active)	-23.6% (active)	-1.92% (active)	-48% (active)	-4.72% (active)	-77.4% (active)	-81.4% (active)	5.1% (active)	-24.9% (active)	-69.6% (active)	-60.7% (active)	16.2%	-73.1% (active)	-92.6% (active)	-71.5% (active)	-56.9% (active)
O=C1CC(c2cccc(F)c2)c2c(n[nH]c2-c2ccc(Cl)cc2)N1 (stereo unspecified)	80.4%	80.7%	81.9%	65.7%	106%	83.6%	61.5%	61.4%	89.7%	104%	102%	96.4%	99.4%	80.4%	94.1%	91.8%	91.3%	100%	–
COC(=O)CC[C@@H](C)[C@H]1CC[C@H]2C3CC[C@@H]4C[C@@H]5CC[C@]4(C)[C@@]3(O5)[C@H](Br)[C@@H](Br)[C@]12C (stereo partly specified)	81.1%	87.1%	104%	85.8%	107%	93.4%	58%	68.6%	92.5%	101%	101%	78.2%	103%	99.4%	91.2%	99.3%	103%	90.6%	–
Nc1c(C(=O)c2ccccc2)sc2nc(-c3cccs3)cc(-c3cccs3)c12	67%	80.6%	80.8%	59.6%	14.2%	69.2%	-20.7% (active)	36.2%	47.6%	35.9%	68.2%	18.9%	74.4%	58.4%	53.5%	35%	39.4%	27%	–
COc1cc(-c2cc(-c3ccc(Nc4ccnc5cc(Cl)ccc45)cc3)nc(N3CCOCC3)n2)cc(OC)c1OC	0.48% (active)	92.3%	28.9%	-39.1% (active)	-43.9% (active)	85.8%	-23.7% (active)	-30.7% (active)	-65.5% (active)	32.4%	4.95% (active)	7.37% (active)	-22.4% (active)	-15.4% (active)	11.2%	6.95% (active)	32.9%	-22.2% (active)	-8.41% (active)
CC1(/C=N/NC(N)=S)NC(=O)NC1=O (stereo unspecified)	98%	95.1%	107%	78.5%	105%	92.5%	71.2%	72.4%	105%	98.7%	107%	89.4%	107%	99.2%	102%	108%	110%	103%	–
Cc1cc2c3c(cccc3c1)C(=O)c1ccccc1-2	81%	96.6%	82.3%	99.3%	102%	108%	95%	104%	104%	93.4%	98.9%	98.8%	90.8%	92.6%	92%	103%	97.2%	92.6%	–
COc1cc(-c2nc(C(=O)NCC(=O)O)nn2-c2ccc(Cl)cc2)cc(OC)c1OC	97.5%	87.1%	102%	104%	110%	106%	97.1%	96.6%	103%	108%	111%	89.4%	111%	106%	108%	95.2%	102%	98.5%	–
O=c1[nH]c(N2CCOCC2)nc2scc(-c3ccccc3)c12	87.2%	97.2%	95%	91.3%	110%	79.7%	77%	86.8%	95.2%	101%	107%	101%	88.8%	108%	89.4%	96.5%	94.3%	98.9%	97.5%
CCCCCCCC(=O)SCC/C=C/[C@@H]1CC(=O)NCc2cccc(n2)C2=N[C@@](C)(CS2)C(=O)N[C@@H](C(C)C)C(=O)O1	2.23% (active)	-9.02% (active)	-5.77% (active)	-22.2% (active)	5.88% (active)	-5.42% (active)	-12.7% (active)	0.749% (active)	10.8%	-61.8% (active)	12.3%	11.1%	22.7%	10.2%	11.1%	-62.4% (active)	20%	5.95% (active)	–
